Format in all cases: functional
For test [1], the target named is Solute carrier family 2, facilitated glucose transporter member 1 (Homo sapiens) (UniProt P11166). In words: ST_JUDE_LEISH: Cytotoxicity at 2uM final concentration against transgenic Leishmania Mexicana promastigotes LmGLUT1 that are glucose transport deficient and complemented with the human glucose transporter GLUT1. Activity is measured by DNA content using SYBR green in vitro.

Test [2] addresses Hexose transporter 1 (Plasmodium falciparum) (UniProt O97467). In words: ST_JUDE_LEISH: Cytotoxicity at 2uM final concentration against transgenic Leishmania Mexicana promastigotes LmPfHT that are glucose transport deficient and complemented with the Plasmodium falciparum hexose transporter. Activity is measured by DNA content using SYBR green in vitro.
Test [3] addresses Glucose transporter (Leishmania mexicana) (UniProt O61059). As to the kind of experiment: ST_JUDE_LEISH: Cytotoxicity at 2uM final concentration against transgenic Leishmania Mexicana promastigotes LmGT2 that are glucose transport deficient and complemented with the L. Mexicana glucose transporter 2. Activity is measured by DNA content using SYBR green in vitro.

Chain of Solute carrier family 2, facilitated glucose transporter member 1 (Homo sapiens) (P11166 whole entry): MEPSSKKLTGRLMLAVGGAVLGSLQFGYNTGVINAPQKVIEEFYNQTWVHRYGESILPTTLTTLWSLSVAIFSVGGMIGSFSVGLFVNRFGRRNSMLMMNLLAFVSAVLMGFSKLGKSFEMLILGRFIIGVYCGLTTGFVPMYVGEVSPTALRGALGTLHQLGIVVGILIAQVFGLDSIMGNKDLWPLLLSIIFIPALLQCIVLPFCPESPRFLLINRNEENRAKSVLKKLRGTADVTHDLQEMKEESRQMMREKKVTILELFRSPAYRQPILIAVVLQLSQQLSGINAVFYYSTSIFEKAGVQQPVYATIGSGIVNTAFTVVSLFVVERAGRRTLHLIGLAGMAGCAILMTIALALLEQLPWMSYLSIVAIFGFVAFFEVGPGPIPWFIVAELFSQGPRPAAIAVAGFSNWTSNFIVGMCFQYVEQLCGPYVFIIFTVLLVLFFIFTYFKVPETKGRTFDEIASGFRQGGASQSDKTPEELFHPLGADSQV

Take `COc1ccc(-c2nc3ccc(C)nc3nc2-c2ccc(OC)cc2)cc1`: the inhibition in test [1] is 5.17%; in test [2] it was 3.91%; in test [3], 3.89%.

On to `CCOc1cc(C(=O)NCCCN2CCCCC2C)ccc1-c1nc2cc(Cl)ccc2[nH]1` (stereo unspecified), for which the inhibition in test [1] was found to be 2.37%; in test [2], 2.23%; in test [3], 0.87%.

`COc1c(I)cc(Cc2cnc(N)nc2N)cc1I`: the inhibition in test [1] was determined as 6.68%; in test [2] it was 4.23%; in test [3], 2.6%.

On to `O=C(Nc1cccc(-c2nn3ccccc3c2-c2ccnc(Nc3ccccc3)n2)c1)c1c(F)cccc1F`, for which the results for the inhibition in test [1], in test [2] and in test [3] were 0.96%, 5.19% and 1.51%, respectively.

In the case of `Cc1ccc(C)c(NC(=O)NC2CCN(c3ccnc(Nc4ccc(F)cc4)n3)C2)c1` (stereo unspecified), the inhibition in test [1] was -2.45%; in test [2], -0.78%; in test [3] it was -1.79%.

For `Cc1cc(C)c(C(=O)Nc2ccc3nc(C)cc(N)c3c2)c(C)c1`, the inhibition in test [1] is -0.82%; in test [2] it was 1.52%; in test [3], 2.61%.

Regarding `COc1ccc([N+](=O)[O-])cc1N(Cc1ccccc1-c1ccccc1)S(=O)(=O)c1ccc(C(F)(F)F)cc1[N+](=O)[O-]`, the inhibition in test [1] was 8.36%; in test [2] it was 5.46%; in test [3], -1.25%.

For `CC(C)C[C@H](NC(=O)c1cc2ccccc2s1)C(=O)N[C@H]1CCN(Cc2ccc(OC[C@@H]3CCCN3C)c(Cl)c2)C1`, the inhibition came out at 10.8% in test [1], 10.6% in test [2] and 8.09% in test [3].

`c1nc(CCNc2nc(Nc3ccc4c(c3)OCO4)nc(NC3CCCC3)n2)c[nH]1`: the inhibition in test [1] worked out at 1.6%; in test [2] it was 2.73%; in test [3], 0.99%.

In the case of `C=CCn1c(Sc2ccc(C#N)c([N+](=O)[O-])c2)nnc1-c1ccc(Cl)cc1`, the inhibition in test [1] was 5.68%; in test [2], 5.18%; in test [3] it was 2.18%.

On to `CS(=O)(=O)NCCCNCc1cccc(-c2csc(-c3nc4ccccc4[nH]3)c2)c1`, for which the inhibition in test [1] was -0.84%; in test [2], -0.51%; in test [3] it was -0.84%.

As to `Cc1cc(C2CCN(CCCCNC(=O)c3ccc(NC(=O)c4ccc(Cl)cc4)cc3)CC2)c(C)cc1OCc1cccnc1`, the inhibition is 0.04% in test [1], -0.98% in test [2] and -0.82% in test [3].

Regarding `COc1ccc2[nH]c(-c3ccccc3)cc(=NN=Cc3ccncc3)c2c1`, the inhibition was found to be 3.48% in test [1], 3.17% in test [2] and 5.54% in test [3].

For the molecule `CN1CC[C@@H](Oc2cc(Nc3nc(-c4ccc(C#N)cc4)cs3)ccc2Cl)C1`, the figures for the inhibition in test [1], in test [2] and in test [3] were 5.3%, 5.47% and 4.06%, respectively.

Regarding `CN(CCCCN)Cc1ccc(-c2ccc(Cl)cc2)cc1`, the inhibition is 21.7% in test [1], 19.1% in test [2] and 10.5% in test [3].

For `CC(NC(C)c1cccc(Cl)c1)C(=O)Nc1cc(C(F)(F)F)ccc1N1CCOCC1` (stereo unspecified), the values for the inhibition in test [1], in test [2] and in test [3] were 0.88%, 0.48% and -9.9%, respectively.

As to `Cc1c(-c2cccc(Br)c2)[nH]c2nc(N)nc(N)c12`, the inhibition in test [1] is 1.29%; in test [2], 2.55%; in test [3], 0.97%.

As for `COc1ccc2nccc([C@@H](O)CN3CCC(NCc4ccc5c(c4)N(C)C(=O)CO5)CC3)c2c1`, the figures for the inhibition in test [1], in test [2] and in test [3] were 0.27%, 0.25% and 0.03%, respectively.

For `O=S(=O)(NCCN1CCCC1)c1ccc(-c2ccc(CNCc3ccc(F)cc3)cc2)s1`, the inhibition in test [1] was found to be 7.34%; in test [2], 5.54%; in test [3], 0.98%.

For the molecule `CCCCCCCN1CC[C@@H](CCCc2ccnc3ccc(OC)cc23)[C@@H](CCN)C1`, the inhibition in test [1] came to 3.03%; in test [2], 2.34%; in test [3], 0.84%.

For the molecule `Cn1ccc(-c2cccc(Nc3ccnc4cc(-c5nccs5)ccc34)c2)n1`, the inhibition in test [1] was -0.21%; in test [2] it was 0.32%; in test [3], -0.17%.

Consider `O=C(/C=C/c1ccc(Cl)cc1Cl)N1CCC(CCN2CCC(c3c[nH]c4ccccc34)CC2)CC1`, for which the inhibition in test [1] turned out to be 3.54%; in test [2] it was 4.28%; in test [3], 5.09%.

For the molecule `COC(=O)c1cccc(CNCc2ccc(-c3cccc(-c4nc5cc(C(F)(F)F)ccc5[nH]4)c3)cc2)c1`, the inhibition turned out to be 11.9% in test [1], 11% in test [2] and 11.5% in test [3].

For `O=C(NCc1cccc(C(F)(F)F)c1)C(c1cc2ccccc2o1)N1CCN(C(c2ccccc2)c2ccccc2)CC1` (stereo unspecified), the results for the inhibition in test [1], in test [2] and in test [3] were 1.37%, 2.33% and 0.71%, respectively.

As for `c1cc(CN2CCc3ccccc3CC2)cc(-c2c[nH]c3nc(NC4CCCC4)ncc23)c1`, the inhibition is -0.02% in test [1], -0.68% in test [2] and 0.91% in test [3].

On to `NCCCNc1nc(Nc2cccc(C(N)=O)c2)c2c(=O)[nH]ccc2n1`, for which the inhibition was -0.41% in test [1], 1.23% in test [2] and 0.77% in test [3].

With `O=C(CCNc1ccnc(NCCc2ccccc2)n1)Nc1ccccc1`, the inhibition in test [1] was -0.28%; in test [2], 3.7%; in test [3], 2.66%.

Consider `CNC(=O)c1ccccc1Nc1cc(Nc2cc(OC)ccn2)ncc1Cl`, for which the inhibition in test [1] stood at 5.77%; in test [2], 7.66%; in test [3] it was 6.6%.

As for `CNc1nc(Nc2ccccc2C)nc2ccccc12`, the inhibition in test [1] is 33.8%; in test [2], 34.3%; in test [3], 18.3%.

For the molecule `C=CCc1cc(Br)ccc1OCCCOc1c(N)nc(N)nc1N`, the inhibition in test [1] was 6.42%; in test [2] it was 7.13%; in test [3], 3.62%.

`CCC[C@@H]1CCN[C@H]([C@H](O)c2ccnc3ccc(OC)cc23)C1`: the inhibition in test [1] came out at 4.68%; in test [2] it was 3.5%; in test [3], 4.53%.

In the case of `CCn1c(C2CCN(CCC3CCN(C(=O)/C=C/c4ccc(Cl)c(Cl)c4)CC3)CC2)nc2ccccc21`, the inhibition in test [1] was found to be 3.31%; in test [2] it was 1.31%; in test [3], 0.66%.

In the case of `Cc1ccc2[nH]c3c(c2c1)CC(C(=O)NCCC(C)C)NC31CCN(Cc2ccccc2)CC1` (stereo unspecified), the inhibition in test [1] was 0.11%; in test [2] it was -3.4%; in test [3], 0.79%.

`O=C(/C=C/c1ccc(Cl)c(Cl)c1)NCCCCCN1CCCC(CNS(=O)(=O)c2ccc(F)cc2)C1` (stereo unspecified): the inhibition in test [1] is -1.15%; in test [2], -0.91%; in test [3], 1.39%.

For `O=C(NCc1ccc(C(=O)NC2CCCCC2)cc1)c1ccc(O)c(-c2ccc(Cl)c(Cl)c2)c1`, the inhibition in test [1] stood at 2.46%; in test [2] it was 1.38%; in test [3], 1.41%.

In the case of `O=C(N[C@@H](Cc1ccccc1)[C@H](O)CNCCC(F)(F)F)c1cccc(CCC2CC2)c1`, the results for the inhibition in test [1], in test [2] and in test [3] were 0.82%, 1.82% and 2.39%, respectively.

In the case of `Cc1ccccc1NC(=O)NC1CCN(CCCCCNC(=O)/C=C/c2ccc(Cl)c(Cl)c2)CC1`, the inhibition turned out to be 1.77% in test [1], 2.24% in test [2] and 1.9% in test [3].

One may read the inhibition as the relative decrease from the control value, in per cent.

The values are drawn from ChEMBL document CHEMBL3433997, “St. Jude Leishmania screening dataset” (2016).
